From PubChem BioAssay AID485270 (The Scripps Research Institute Molecular Screening Center, 2010) come the findings set out here.

In all, about 330,000 compounds went through this assay and about 5,800 (1.8%) were called active. The sample holds actives, similar compounds and a random draw of the others, so the mix is not that of the screen. Unmarked numbers belong to inactive results. No stated cut-off is given here; in the data, active means inhibition mostly above about 38% (no sharp cut-off); inactive means mostly below about 40%.

For this test, the target named is Orexin/Hypocretin receptor type 1 (Homo sapiens) (UniProt O43613). Description: blocks the human orexin 1 receptor (AID 485270).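 Further: 0% = agonist challenge alone and 100% = reference antagonist.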 Particulars: OX1R-expressing cells, FRET antagonist read-out; at 6.6 µM; stronger effect = higher value.
Chain of Orexin/Hypocretin receptor type 1 (Homo sapiens) (O43613 whole entry, looked up): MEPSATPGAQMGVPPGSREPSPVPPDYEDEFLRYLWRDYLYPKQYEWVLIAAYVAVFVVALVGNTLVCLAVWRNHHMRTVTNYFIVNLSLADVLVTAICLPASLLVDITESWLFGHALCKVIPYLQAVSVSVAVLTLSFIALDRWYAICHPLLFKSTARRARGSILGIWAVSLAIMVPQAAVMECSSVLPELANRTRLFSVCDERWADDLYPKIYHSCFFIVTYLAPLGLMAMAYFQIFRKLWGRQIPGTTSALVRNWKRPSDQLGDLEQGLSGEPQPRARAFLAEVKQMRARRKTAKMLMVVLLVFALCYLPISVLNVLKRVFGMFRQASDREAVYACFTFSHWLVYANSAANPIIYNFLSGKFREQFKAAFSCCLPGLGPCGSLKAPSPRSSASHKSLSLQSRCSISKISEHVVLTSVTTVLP
Broadly, the inhibition is the drop in the measured response relative to a control, in per cent. As to `C#CCOCCOCCOCCNc1nc(N2CCN(C(=O)[C@H](CO)n3cc([C@@H](N)C(C)C)nn3)CC2)nc(N2CCN(C(=O)[C@H](CCC(=O)O)n3cc([C@@H](N)[C@H](C)CC)nn3)CC2)n1`, the inhibition is 3.25%.

For the compound `COc1ccc(N(C)C(=O)C2CCN(S(=O)(=O)c3cccc4nsnc34)CC2)cc1`, the inhibition was 14.4%.

In the case of `Cc1ccc2c(c1)c1ncn(Cc3ccc(F)cc3)c(=O)c1n2C`, the inhibition is 8.56%.

`CCN(C[C@H]1N[C@@](CC)(C(=O)OC)[C@H]2C(=O)N(C)C(=O)[C@@H]12)C(=O)Nc1ccc(F)cc1`: the inhibition is -4.34%.

Regarding `N#CCCN(C(=O)COC(=O)c1ccc(S(=O)(=O)N2CCCCCC2)cc1)c1ccccc1`, the inhibition is 16.8%.

Consider `Cc1cccc(NS(=O)(=O)c2cccc(C(=O)NNC(=O)c3ccccc3O)c2)c1`, for which the inhibition was 29.7% (active).

In the case of `O=C(NNS(=O)(=O)c1c(F)cc(F)c(Cl)c1F)C12CC3CC(CC(C3)C1)C2`, the inhibition is 6.19%.

Take `O=C(NCCCN1CCOCC1)c1ccc([N+](=O)[O-])cc1[N+](=O)[O-]`: the inhibition was 70.3% (active).

For the compound `CCN(C[C@H]1N[C@@](Cc2ccccc2)(C(=O)OC)[C@H]2C(=O)N(Cc3ccccc3)C(=O)[C@@H]12)C(=O)c1ccc(C)cc1`, the inhibition was 1.44%.

With `N/C(=N\OC(=O)c1ccc2c(c1)OCO2)c1ccc(Br)cc1`, the inhibition was 10.9%.

As for `CCOc1ccc(/C=N/NC(N)=S)cc1`, the inhibition was 27.9%.

For the compound `CCCCC(=O)Nc1cc(C)c2c(=O)oc3ccccc3c2n1`, the inhibition was 1.27%.

Consider `CC[C@]12c3[nH]c4ccc(OC)cc4c3CCN1C(=O)C(CC(=O)NCc1ccco1)C[C@@H]2C(=O)N1CCN(C(=O)C2CC2)CC1` (some centres undefined), for which the inhibition is 6.49%.

`Cc1ccc(NC(=O)CSc2nnc(-c3cnccn3)n2Cc2ccco2)cc1C`: the inhibition is 18.9%.

Take `CN1C(=O)[C@H]2[C@@H](/C=C/c3ccccc3)N3C(=O)CN(Cc4ccc(-c5ccccc5)cc4)C(=O)[C@@]3(C)[C@H]2C1=O`: the inhibition was -0.45%.

`COc1ccc(/C=C/C(=O)OCC(=O)NC2CCCCCC2)cc1OC`: the inhibition is 5.65%.

In the case of `O=C1NC(=O)C2C1C(c1ccc([N+](=O)[O-])cc1)=NN2Cc1ccccc1` (centres undefined), the inhibition is 75.4% (active).

As for `COc1ccc(CCOC2OC(CO)C(OC(=O)/C=C/c3ccc(O)c(OC)c3)C(O[C@H]3O[C@@H](C)[C@H](O)[C@@H](O)[C@H]3O)C2O)cc1O` (some centres undefined), the inhibition was 3.08%.

Turning to `O=C1[C@@H](c2ccccc2)[C@@H](c2ccccc2)N1c1cccnc1`, the inhibition was 26%.

On to `CC(C)n1ncc2c(C(=O)Nc3ccc(CC#N)cc3)cc(C3CC3)nc21`, for which the inhibition was 4.43%.

As for `COCC(C)n1c(SCC(=O)NC2CCCCC2C)nc2ccccc2c1=O` (centres undefined), the inhibition was 39.7% (active).

In the case of `Cc1cc(NC(=O)CN2C(=O)NC(CC(C)C)C2=O)no1` (centres undefined), the inhibition is 4.3%.

With `O=C(C1CCC1)N1CCN(S(=O)(=O)c2ccc([N+](=O)[O-])cc2)CC1`, the inhibition was 43.9% (active).

Consider `C[C@H](CO)N1C[C@H](C)[C@@H](CN(C)C(=O)NC2CCCCC2)Oc2ccc(NC(=O)c3ccncc3)cc2C1=O`, for which the inhibition was 1.49%.

As to `COc1ccc(CNC(=O)C(NS(=O)(=O)c2cccc3nsnc23)C(C)C)cc1` (centres undefined), the inhibition is 26.5%.

As to `CC(C)(C)c1cc[n+](-c2[nH]c(=O)sc2/C=N/N=C(\[O-])c2ccccc2)cc1`, the inhibition was 59.4% (active).

For the compound `O=C(CC(n1cncn1)C(Cl)(Cl)Cl)c1ccc([N+](=O)[O-])cc1` (centres undefined), the inhibition was 24.6%.

Take `CCN(CC(=O)NC(C)C)C(=O)c1cc(S(=O)(=O)N2CCCCC2)ccc1N1CCCCC1`: the inhibition was 4.56%.

Take `Cc1noc(C)c1NC(=O)Nc1ccc2c(c1)C(=O)N([C@H](C)CO)C[C@H](C)[C@@H](CN(C)C(=O)Nc1ccc(C(F)(F)F)cc1)O2`: the inhibition was 7.42%.

Regarding `O=C1c2cccc3cccc(c23)C(=O)N1c1cccc(O)c1`, the inhibition was 26.1%.

Take `C[C@H](CO)N1C[C@H](C)[C@H](CN(C)C(=O)Nc2ccc(C(F)(F)F)cc2)Oc2c(NC(=O)c3ccncc3)cccc2C1=O`: the inhibition is 12.5%.

In the case of `CCC(CO)Oc1cc(NCc2ccccc2)c2ncn(C3CCCC3)c2c1` (centres undefined), the inhibition is 12.8%.

For `COc1cc(OC)cc(C(=O)NNC(=O)Cc2cccs2)c1`, the inhibition is 1.69%.

For `COc1ccc(CC(=O)N[C@@H]2c3cc(OC)c(OC)cc3C[C@H]2OCc2ccccc2)cc1`, the inhibition is 16%.

On to `CCOC(=O)C(C)Oc1cccc2c(=O)n(CC(=O)NCCc3ccc(OC)c(OC)c3)ccc12` (centres undefined), for which the inhibition is 37% (active).

In the case of `CCOc1cc(/C=C2\SC(N3CCCCC3)=NC2=O)ccc1O`, the inhibition was 25.6%.

As to `O=C(N[C@H]1C/C=C\C(c2cccc(F)c2)N(Cc2ccccc2)C(=O)C1)OCC1c2ccccc2-c2ccccc21` (some centres undefined), the inhibition was 5.38%.

On to `COc1ccc(N2C(=O)c3cccc4cccc(c34)C2=O)nn1`, for which the inhibition was 62.1% (active).

With `Fc1ccc(Nc2nnns2)cc1`, the inhibition is 11.1%.
